This is a sample that favours compounds with a hit; in the whole collection about 3.2% have one here.
CDK5 inh – inhibitors of human CDK5/p35 kinase | Q00535+Q15078 | Recombinant CDK5/p35, ADP-Glo luminescence, 60 min | inhibition, % at 10 µM | 330,000 tested, 0.01% active | AID 488839;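 active means highest replicate inhibition of at least 50% and at least 75% of replicates reaching 50%; inconclusive means only one of the two criteria met; inactive means both criteria failed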;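 further: plate controls were DMSO neutral control for no effect and GW8510 at 10 µM for full effect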
DYRK1A inh – Dyrk1A (rat) kinase inhibition; 310,000 tested, 0.43% active; inhibition, % at 12.5 µM; ADP-Glo luminescence, NFATc1 peptide; Q63470; AID 504441; in the data active means inhibition above about 50%;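 further: plate controls were vehicle with enzyme for no effect and no enzyme for full effect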
dFosB activator – activators of mouse delta FosB homodimer | P13346 | purified delta FosB, TAMRA-CDK5 oligo fluorescence polarization; percent of positive-control signal above neutral wells | activation, % at 25 µM | 340,000 tested, 0.99% active | AID 493131;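 active means mean activation above about 17%, with every replicate also reaching it, limit read from the data, passing the limit was not always enough; inconclusive means only one of the two conditions met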
esBAF inh – blocks esBAF chromatin remodeling in mouse ES cells; 350,000 tested, 2% active; Bmi1-luciferase knock-in reporter, 24 h; 100% = twice the neutral-well signal; reporter increase, % at 12.5 µM; in the data active means activation above about 40%; inconclusive means no clear call, values can overlap the other calls;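 further: 0% = median of the plate's neutral control wells and 100% = double that signal; a rise in the Bmi1 reporter signal indicates esBAF inhibition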
SMARCA2 activ – increases SMARCA2 function in MMTV reporter cells. activation, % at 9.1 µM. AID 652017. 370,000 tested, 1% active. MG213 cells, MMTV-luciferase reporter, dexamethasone, overnight; in the data active means activation above about 7.8%;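 further: 0% = vehicle wells and 100% = reference activator wells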
Rtt109 Vps75 – C. albicans Rtt109 histone acetyltransferase inhibition; Q5AAJ8; purified Rtt109/Vps75, ThioGlo CoA-SH fluorescence, 4 h; inhibition, % at 34.9 µM; 330,000 tested, 0.16% active;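 active means inhibition of at least 50% in every replicate; inconclusive means best replicate reaches 50% inhibition but some replicates fall short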
Target sequence (Q5AAJ8 whole entry, looked up): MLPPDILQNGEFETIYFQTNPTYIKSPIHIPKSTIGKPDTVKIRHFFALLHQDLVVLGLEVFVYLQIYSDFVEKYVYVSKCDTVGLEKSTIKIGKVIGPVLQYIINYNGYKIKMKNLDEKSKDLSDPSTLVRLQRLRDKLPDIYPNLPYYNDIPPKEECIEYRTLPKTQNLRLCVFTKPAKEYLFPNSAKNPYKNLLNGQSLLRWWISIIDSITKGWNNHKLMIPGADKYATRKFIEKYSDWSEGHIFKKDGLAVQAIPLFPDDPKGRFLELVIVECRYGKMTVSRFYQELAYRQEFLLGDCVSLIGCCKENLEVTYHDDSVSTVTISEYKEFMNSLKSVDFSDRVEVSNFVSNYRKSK
* marks the source's active call; other numbers are inactive results; ? = inconclusive; / = not tested or not shown; + = active, no number.

SMILES | CDK5 inh | DYRK1A inh | dFosB activator | esBAF inh | SMARCA2 activ | Rtt109 Vps75
O=C(Nc1ccccc1)c1cc2ccccc2s1 | 1 | -4 | -5 | 45* | 0 | -7
C[C@H](CO)N1C[C@H](C)[C@H](CN(C)C(=O)Cc2ccccc2)OCc2cn(nn2)CCCC1=O | / | / | / | 3 | / | /
COc1ccc(-c2cn(Cc3ccc(C(N)=O)cc3)c(-c3ccncc3)n2)cc1 | 2 | 8 | -4 | 76* | 3 | 6
O=C([C@@H]1[C@@H](CO)[C@@H]2Cn3c(cccc3=O)[C@@H]2N1CC1CCCC1)N1CCOCC1 | / | / | / | 3 | / | /
CCOc1nc(NCCO)nc(Nc2ccccc2F)n1 | 1 | -1 | -3 | / | 1 | -1
Cc1oc2ccc(O)cc2c1C(=O)c1ccc([N+](=O)[O-])cc1 | 0 | 32 | -5 | / | 0 | 4
Cc1csc(NC(=O)c2cccc(C)c2C)n1 | 0 | 3 | 2 | / | 6 | -11
CSCc1ccc(C(=O)NCCSc2ccc(Br)cc2)cc1 | -2 | -2 | 7 | 48* | 2 | 1
Cc1cccc(NC(=O)Nc2ccc3c(c2)CCC3)c1 | 1 | 1 | 0 | / | 5 | -1
CNC[C@H]1Oc2cc(C#Cc3ccccc3F)ccc2S(=O)(=O)N([C@@H](C)CO)C[C@@H]1C | / | / | / | -1 | / | /
O=C(CS(=O)(=O)c1ccccc1)Nc1nc2ccccc2s1 | -5 | 11 | 0 | 41* | 0 | -13
O[C@@H]1C[C@H](c2ccc(Cl)cc2)N(CC2CCCCC2)C[C@H]1n1cc(C2CC2)nn1 | / | / | / | -6 | 7.9* | /
CCCNC(=O)Nc1ccc2c(c1)OC[C@@H](C)N(Cc1ccncc1)C[C@H](C)[C@@H](OC)CN(C)C2=O | / | / | / | -3 | / | /
CC(=O)c1ccc(OCc2cc(C(=O)NCCn3nc(C)cc3C)no2)cc1 | -1 | -9 | -16 | 44* | 2 | -4
COc1cc(CNc2ccc3[nH]c(=O)[nH]c3c2)ccc1OCc1ccccc1F | 0 | -1 | -2 | 47* | -3 | 3
N/C(=N\OC(=O)COc1ccc(Br)cc1Cl)c1cccnc1 | 0 | -3 | 20* | / | 0 | -6
Cc1ccc(NC(=O)c2nc3nccc(C)n3n2)cc1S(=O)(=O)N1CCCCC1 | -1 | / | -32 | 45* | -1 | -10
CCC(=O)Nc1ccc2c(c1)OC[C@@H](C)N(C(=O)Cc1ccccn1)C[C@@H](C)[C@H](OC)CN(C)C2=O | / | / | / | 3 | / | /
CCc1ccc(C#CC2=CC(=O)CC(C)(C)C2)cc1 | / | / | / | 61* | 2 | /
O=C(Nc1nccs1)c1cc(S(=O)(=O)N2CCCCC2)ccc1Cl | 0 | -5 | 3 | -2 | 0 | -7
CCOC(=O)c1c(NC(=O)COC(=O)c2cnccn2)sc(C(=O)NC)c1C | 0 | / | 39* | 4 | 2 | -7
C=CCc1cccc(/C=N/NC(=O)c2ccccc2OC)c1O | -1 | -3 | -10 | 44* | 3 | 3
Clc1cccc(-c2cc3nc4c(c(NCc5ccco5)n3n2)CCCC4)c1 | -3 | 1 | -3 | 44* | 6 | -3
CC1CN(C2=NC(=O)/C(=C3/C(=O)N(Cc4ccc(F)cc4)c4ccccc43)S2)CC(C)O1 (stereo unspecified) | 0 | / | -1 | / | -1 | 4
Cc1ccc(C(=O)Cn2nnc3ccccc32)cc1 | 0 | 5 | -9 | 63* | 3 | 1
SMILES | CDK5 inh | DYRK1A inh | dFosB activator | esBAF inh | SMARCA2 activ | Rtt109 Vps75
COc1ccc(NC(=S)NC(=O)c2ccc(Br)o2)cc1 | 0 | 2 | -6 | 46* | 3 | 26
CCCC(=O)Nc1ccc2c(c1)C(=O)N(C)[C@H]1CC[C@@H](CC(=O)NCC3CC3)O[C@H]1CO2 | / | / | / | 1 | / | /
C#CCOCCOCCOCCNc1nc(N2CCN(C(=O)[C@H](CCCN=C(N)N)n3cc(C(N)[C@@H](C)CC)nn3)CC2)nc(N2CCN(C(=O)[C@H](CCCCN)n3cc([C@@H](N)CC(N)=O)nn3)CC2)n1 (stereo partly specified) | 3 | 5 | 13 | 3 | 2 | 80*
C[C@@H]1CN([C@H](C)CO)C(=O)c2cccc(NC(=O)c3nc4ccccc4s3)c2O[C@H]1CN(C)Cc1ccncc1 | / | / | / | 11 | / | /
Cc1ccc2cc(/C=N/Nc3nc4ccccc4[nH]3)c(Cl)nc2c1 | -2 | 12 | -1 | / | 7.8* | /
CN(C)S(=O)(=O)Oc1cccc(C(=O)Nc2ccc(Cl)c(Cl)c2)c1 | 0 | 1 | -6 | 72* | -4 | -7
O=C(O)C[C@H]1C[C@@H]2c3cc(NC(=O)CC4CC4)ccc3O[C@@H]2[C@H](CO)O1 | / | / | / | 0 | / | /
CCN(CC)S(=O)(=O)c1ccc(N2CCOCC2)c(NC(=O)c2cccc3c(=O)c(C)c(-c4ccccc4)oc23)c1 | 1 | 2 | 0 | 3 | 5 | 14
COc1ccc(CN(C)C[C@H]2Oc3ccc(NC(=O)Nc4ccccc4)cc3CC(=O)N([C@@H](C)CO)C[C@@H]2C)cc1 | / | / | / | 0 | / | /
COc1ccc(C(=O)Nc2ccc3c(c2)OCCO3)cc1Br | 0 | -3 | 3 | 48* | 4 | -2
C/C=C/c1ccc2c(c1)O[C@@H](CN(C)Cc1ccncc1)[C@@H](C)CN([C@@H](C)CO)S2(=O)=O | / | / | / | -6 | / | /
COc1ccc(NC(=O)CCC(=O)Nc2nnc(C3CCCCC3)s2)c(OC)c1 | -2 | -3 | 7 | -11 | -1 | -3
O=C(C[C@@H]1C[C@H]2c3cc(NC(=O)CC4CC4)ccc3O[C@H]2[C@H](CO)O1)NCCc1ccccc1 | / | / | / | 3 | / | /
Cc1ccsc1C1NC(=O)c2c(sc3c2CCN(C)C3)N1 (stereo unspecified) | 0 | -4 | -8 | 20 | 0 | -6
C[C@H](CO)N1C[C@H](C)[C@@H](CN(C)C(=O)Nc2ccc3c(c2)OCO3)OCCCC[C@H](C)Oc2ccc(NC(=O)c3ccncc3)cc2C1=O | / | / | / | 54* | / | /
COc1ccc(-c2cc(C(=O)Nc3ccccc3O)c3ccccc3n2)cc1OC | 1 | 1 | -12 | / | 3 | 2
Oc1[nH]c2ccccc2c1C=Nc1ccc2c(c1)OCO2 | 3 | 6 | -15 | 57* | 4 | -1
C[C@H]1CN([C@@H](C)CO)C(=O)c2cc(NS(=O)(=O)c3ccccc3)ccc2O[C@H]1CN(C)Cc1ccc(C(=O)O)cc1 | / | / | / | -1 | / | /
Cc1cc(C)c2c(N)c(C(=O)NN)sc2n1 | 1 | 1 | -9 | / | -2 | 0
CCOC(=O)c1c(C)[nH]c(C(=O)OCc2ccc(F)cc2)c1C | 1 | 4 | -4 | 49* | 3 | -2
CC(C)c1nc(SCC(=O)Nc2ccc(N3CCOCC3)cc2)c2ccccc2n1 | 0 | -3 | -5 | -2 | -3 | +
Nc1ccccc1C(=O)/C=C/c1ccc2c(c1)OCO2 | 3 | 7 | 1 | 73* | 7 | -1
Cc1nc2c(sc(=S)n2Cc2ccco2)c(=O)n1CC(=O)Nc1ccccc1Cl | -12 | 4 | 56* | -2 | 0 | -4
O=C(Nc1ccc2c(c1)OCO2)N1CCOCC1 | 3 | -3 | -7 | 31 | 0 | 1
Cn1c(SCc2ccccc2)nnc1-c1ccc2c(c1)OCO2 | 1 | 6 | -1 | 52* | 4 | 6
COc1ccc(NC(=O)c2ccc(-c3ccccc3C(F)(F)F)o2)cc1 | 0 | -2 | -9 | 26 | 7.9* | -28
Cc1ccc(N2C(=O)c3cccc4c([N+](=O)[O-])ccc(c34)C2=O)c2cccnc12 | -1 | 5 | -2 | -18 | -3 | -5
CCS(=O)(=O)Nc1ccc2c(c1)C(=O)N(C)C[C@H](OC)[C@@H](C)CN(Cc1nccs1)[C@H](C)CO2 | / | / | / | -1 | / | /

Screening results deposited in PubChem BioAssay by several laboratories.
